Measurements: PubChem BioAssay (NCATS)
Several values for one entry are separate records, joined by “and”; a condition that tells them apart may be missing. Equal values may be shown once. Results filed as inconclusive are left out. A call without a number means that no potency is given here. Activity calls are given as the source filed them. The call rests on the fitted dose curve; in most records, active means well fitted curve in the direction sought with a large enough effect; inconclusive means small, poorly fitted or top-dose-only effect, or another doubt; inactive means no such curve, though single readings can be large; an effect the other way counts as inactive or inconclusive.

Tests used:
[1] = P-glycoprotein substrates identified in KB-3-1 adenocarcinoma cell line, qHTS therapeutic library screen (AID 1346986); conditions: KB-3-1 parental cells viability, CellTiter-Glo, 72 h; series mostly up to 44.5 µM; further: nearly all actives have a fitted effect of over 60% in size;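 further: potency is for cytotoxicity meaning loss of cell viability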
Summary of the method: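 KB-3-1 parental cells and P-gp-overexpressing KB-8-5-11 (colchicine omitted during assay) plated at 500 cells/well, dosed in dose-response, incubated 72 h at 37 degree C. CellTiter-Glo luminescence read; KB-8-5-11 also tested with tariquidar.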

[2] = P-glycoprotein substrates identified in KB-8-5-11 adenocarcinoma cell line, qHTS therapeutic library screen (AID 1346987); conditions: KB-8-5-11 (P-gp overexpressing) viability, CellTiter-Glo, 72 h; series mostly up to 44.5 µM; further: nearly all actives have a fitted effect of over 65% in size
Summary of the method: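 P-gp-mediated resistance screen: KB-8-5-11 cells treated 72 h with compounds in dose-response. CellTiter-Glo viability.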
Potency means the concentration at half of the fitted maximal effect.

Which results are given for `O=C(OC1C=C(CO)C2C(OC3OC(CO)C(O)C(O)C3O)OC=CC12)c1ccc(O)cc1` (stereo unspecified)?
Potency [1]: inactive; Potency [2]: inactive

Which results are given for `CC1CC(C(O)C(C)(C)O)OC2CC3(C)C4(C)CCC5C(C)(C)C(=O)CCC5(C)C4CCC3(O)C12O` (stereo unspecified)?
Potency [1]: inactive; Potency [2]: inactive

Which Potency [1] does the source give for `COC1=CC(=O)CC(C)C12Oc1cc(OC)cc(O)c1C2=O` (stereo unspecified) here?
Its Potency is “inactive”.

And the Potency [2]?
The Potency was “inactive”.

With `CC(C)=CCC/C(C)=C/CO[C@@H]1O[C@H](CO)[C@@H](O)[C@H](O)[C@H]1O` as the molecule, how does the Potency [1] read?
Its Potency is “inactive”.

What about the Potency [2] of the same molecule?
Its Potency is “inactive”.

What does the source list for `O=C(CN1C(=O)C2(CCCC2)NCC1c1cc(F)cc(F)c1)Nc1ccc2c(c1)CC1(C2)C(=O)Nc2ncccc21` (stereo unspecified)?
Potency [1]: inactive; Potency [2]: inactive

With `C[C@@H]1O[C@@H](O[C@H]2[C@H](O)[C@@H](O[C@@H]3O[C@H](CO)[C@@H](O)[C@H](O[C@@H]4O[C@H](CO)[C@@H](O)[C@H](O)[C@H]4O)[C@H]3O)[C@H](O[C@H]3CC[C@@]4(C)C(=CC[C@@H]5C4CC[C@@]4(C)C5C[C@@H]5OC6(CC[C@@](C)(CO[C@@H]7O[C@H](CO)[C@@H](O)[C@H](O)[C@H]7O)O6)[C@@H](C)[C@@H]54)C3)O[C@@H]2CO)[C@H](O)[C@H](O)[C@H]1OC1OC(CO)C(O)C(O)C1O` (stereo partly specified) as the molecule, how does the outcome [1] read?
The outcome was “inactive [at 9.29 µM]”.

And the outcome [2]?
The outcome was “inactive [at 9.29 µM]”.

Which Potency [1] does the source give for `CNC(=O)c1cccc(-c2ccc3c(N4CCOC[C@@H]4C)nc(N4CCOC[C@@H]4C)nc3n2)c1` here?
Its Potency is 0.92 µM (active).

What about the Potency [2] of the same molecule?
The Potency was 366 nM (active) and 580 nM (active).

Which outcome [1] does the source give for `CC1(C=O)CC[C@]2(C(=O)O[C@@H]3O[C@H](CO)[C@@H](O)[C@H](O)[C@H]3O)CC[C@]3(C)C(=CCC4[C@@]5(C)C[C@H](O)[C@H](O[C@@H]6OC[C@@H](O)[C@H](O)[C@H]6O)[C@@](C)(CO)C5CC[C@]43C)C2C1` (stereo partly specified) here?
Its outcome is “inactive [at 9.29 µM]”.

What about the outcome [2] of the same molecule?
Its outcome is “inactive [at 9.29 µM]”.
